Test results taken from PubChem BioAssay (NCI).
This is part of a sample that, as a whole, favours compounds with a hit. Of some 83,000 tested, about 20% had one in any assay.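 For each line, cells grew in 96-well plates with the test compound present at a single concentration for 48 hours.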 A number with no mark means an inactive call. Activity calls are given as the source filed them. Rule for the calls: active = growth percent below 10; inactive = the rest.

Key:
Assay in all cases: NCI-60 one-dose screen, 48 h (100 = growth as untreated, 0 = no growth, -100 = all killed)
Conditions in all cases: 10 µM
SR leukemia = system: SR leukemia
RPMI-8226 leukemia = system: RPMI-8226 leukemia
OVCAR-8 ovarian = system: OVCAR-8 ovarian
OVCAR-5 ovarian = system: OVCAR-5 ovarian
OVCAR-4 ovarian = system: OVCAR-4 ovarian
SK-OV-3 ovarian = system: SK-OV-3 ovarian
IGROV1 ovarian = system: IGROV1 ovarian
OVCAR-3 ovarian = system: OVCAR-3 ovarian
HS 578T breast = system: HS 578T breast
NCI/ADR-RES ovarian = system: NCI/ADR-RES ovarian
T-47D breast = system: T-47D breast
BT-549 breast = system: BT-549 breast
MDA-MB-435 melanoma = system: MDA-MB-435 melanoma
SW-620 colon = system: SW-620 colon
MCF7 breast = system: MCF7 breast
HCT-116 colon = system: HCT-116 colon
HCC-2998 colon = system: HCC-2998 colon
KM12 colon = system: KM12 colon
MDA-MB-468 breast = system: MDA-MB-468 breast

For Cc1ccc(C(=O)N/C(=C2/OCCN2C)[P+](c2ccccc2)(c2ccccc2)c2ccccc2)cc1, the growth (SR leukemia) was 79.5%, the growth (RPMI-8226 leukemia) was 25.6% and the growth (OVCAR-8 ovarian) was 80.5%. For the same compound, the growth (OVCAR-5 ovarian) was 96.3%, the growth (OVCAR-4 ovarian) was 69.8% and the growth (SK-OV-3 ovarian) was 104%. It also gave a growth (IGROV1 ovarian) of 69.9%, a growth (OVCAR-3 ovarian) of 54.5% and a growth (HS 578T breast) of 79.6%. It also gave a growth (NCI/ADR-RES ovarian) of 101%, a growth (T-47D breast) of 55.3% and a growth (BT-549 breast) of 86.8%. The growth (MDA-MB-435 melanoma) was 54.4%, the growth (SW-620 colon) was 84.1% and the growth (MCF7 breast) was 56.4%. For the same compound, the growth (HCT-116 colon) was 57.9%, the growth (HCC-2998 colon) was 75.1% and the growth (KM12 colon) was 55.4%. The growth (MDA-MB-468 breast) was -13.3% (active).
For C=CCn1c(SCC(=O)Nc2ccc(C(=O)/C=C/c3ccccc3)cc2)nnc1-c1c[nH]c2ccccc12, the growth (SR leukemia) was 31.4%, the growth (RPMI-8226 leukemia) was 2.87% (active) and the growth (OVCAR-8 ovarian) was 64.7%. It also gave a growth (OVCAR-5 ovarian) of 102%, a growth (OVCAR-4 ovarian) of 61.9% and a growth (SK-OV-3 ovarian) of 86.8%. It also gave a growth (IGROV1 ovarian) of 42%, a growth (OVCAR-3 ovarian) of 41.4% and a growth (HS 578T breast) of 70.5%. The growth (NCI/ADR-RES ovarian) was 85.4%, the growth (T-47D breast) was 20.8% and the growth (BT-549 breast) was 45.6%. For the same compound, the growth (MDA-MB-435 melanoma) was -13.5% (active), the growth (SW-620 colon) was -28.2% (active) and the growth (MCF7 breast) was -67.7% (active). For the same compound, the growth (HCT-116 colon) was -52.4% (active), the growth (HCC-2998 colon) was -69.4% (active) and the growth (KM12 colon) was 6.81% (active). The growth (MDA-MB-468 breast) was -7.8% (active).
Cc1noc2c(Cc3ccc([N+](=O)[O-])cc3)nn(CC(=O)N/N=C/c3ccc(Cl)cc3)c(=O)c12 gave a growth (SR leukemia) of 88.6%, a growth (RPMI-8226 leukemia) of 84.7% and a growth (OVCAR-8 ovarian) of 20.1%. For the same compound, the growth (OVCAR-5 ovarian) was 73.7%, the growth (OVCAR-4 ovarian) was 7.98% (active) and the growth (SK-OV-3 ovarian) was 67.2%. It also gave a growth (IGROV1 ovarian) of 63.2%, a growth (OVCAR-3 ovarian) of 35.8% and a growth (HS 578T breast) of 10%. For the same compound, the growth (NCI/ADR-RES ovarian) was 45.9%, the growth (T-47D breast) was 43.8% and the growth (BT-549 breast) was 56%. The growth (MDA-MB-435 melanoma) was 76.3%, the growth (SW-620 colon) was 68.2% and the growth (MCF7 breast) was 52.5%. It also gave a growth (HCT-116 colon) of 21.7%, a growth (HCC-2998 colon) of 70.7% and a growth (KM12 colon) of 69.7%. For the same compound, the growth (MDA-MB-468 breast) was 5.37% (active).
Work on O=C(CSc1nnc(-c2c[nH]c3ccccc23)n1-c1ccccc1)Nc1ccc(C(=O)/C=C/c2cccc([N+](=O)[O-])c2)cc1 yielded a growth (SR leukemia) of 75.2%, a growth (RPMI-8226 leukemia) of 13.9% and a growth (OVCAR-8 ovarian) of 97.2%. For the same compound, the growth (OVCAR-5 ovarian) was 103%, the growth (OVCAR-4 ovarian) was 84.2% and the growth (SK-OV-3 ovarian) was 106%. It also gave a growth (IGROV1 ovarian) of 82.9%, a growth (OVCAR-3 ovarian) of 103% and a growth (HS 578T breast) of 74%. For the same compound, the growth (NCI/ADR-RES ovarian) was 96.3%, the growth (T-47D breast) was 57.5% and the growth (BT-549 breast) was 93.5%. The growth (MDA-MB-435 melanoma) was 98.9%, the growth (SW-620 colon) was 101% and the growth (MCF7 breast) was -6.63% (active). For the same compound, the growth (HCT-116 colon) was -54% (active), the growth (HCC-2998 colon) was 62.7% and the growth (KM12 colon) was 88.7%. For the same compound, the growth (MDA-MB-468 breast) was 75.4%.
For CN1CCN(c2ccc(C(=O)/C=C/c3cc(C(F)(F)F)ccc3Cl)cc2)CC1, the growth (SR leukemia) was 1.37% (active), the growth (RPMI-8226 leukemia) was 3.72% (active) and the growth (OVCAR-8 ovarian) was -51.5% (active). For the same compound, the growth (OVCAR-5 ovarian) was -91% (active), the growth (OVCAR-4 ovarian) was -36.5% (active) and the growth (SK-OV-3 ovarian) was 6.75% (active). For the same compound, the growth (IGROV1 ovarian) was -82.7% (active), the growth (OVCAR-3 ovarian) was -37.7% (active) and the growth (HS 578T breast) was 3.68% (active). The growth (NCI/ADR-RES ovarian) was -56.9% (active), the growth (T-47D breast) was -37.4% (active) and the growth (BT-549 breast) was -72.6% (active). For the same compound, the growth (MDA-MB-435 melanoma) was -56.5% (active), the growth (SW-620 colon) was -70.7% (active) and the growth (MCF7 breast) was -85.3% (active). The growth (HCT-116 colon) was -61.7% (active), the growth (HCC-2998 colon) was -98.1% (active) and the growth (KM12 colon) was -36.5% (active). For the same compound, the growth (MDA-MB-468 breast) was -97.6% (active).
In the case of COc1ccc(C(=O)/C=C/c2ccc(Cl)c(C(F)(F)F)c2)cc1S(N)(=O)=O, the growth (SR leukemia) is reported as 8.87% (active), the growth (RPMI-8226 leukemia) is reported as 2.54% (active) and the growth (OVCAR-8 ovarian) is reported as -73.4% (active). For the same compound, the growth (OVCAR-5 ovarian) was -100% (active), the growth (OVCAR-4 ovarian) was -99.7% (active) and the growth (SK-OV-3 ovarian) was 9.96% (active). For the same compound, the growth (IGROV1 ovarian) was -91.5% (active), the growth (OVCAR-3 ovarian) was -66.5% (active) and the growth (HS 578T breast) was -41.3% (active). For the same compound, the growth (NCI/ADR-RES ovarian) was -44% (active), the growth (T-47D breast) was -82.6% (active) and the growth (BT-549 breast) was -82.3% (active). For the same compound, the growth (MDA-MB-435 melanoma) was -96.4% (active), the growth (SW-620 colon) was -94.7% (active) and the growth (MCF7 breast) was -93.6% (active). The growth (HCT-116 colon) was -71.6% (active), the growth (HCC-2998 colon) was -88.3% (active) and the growth (KM12 colon) was -43.7% (active). The growth (MDA-MB-468 breast) was -93.4% (active).
For CC(=O)c1cc(C(=O)c2ccc3c(c2)NC(=O)CO3)n2ccc3ccccc3c12, the growth (SR leukemia) was 63.2%, the growth (RPMI-8226 leukemia) was 62.7% and the growth (OVCAR-8 ovarian) was 50.3%. It also gave a growth (OVCAR-5 ovarian) of 85.7%, a growth (OVCAR-4 ovarian) of 47.9% and a growth (SK-OV-3 ovarian) of 108%. It also gave a growth (IGROV1 ovarian) of 96.2%, a growth (OVCAR-3 ovarian) of 118% and a growth (HS 578T breast) of 63.1%. The growth (NCI/ADR-RES ovarian) was 69%, the growth (T-47D breast) was 75.3% and the growth (BT-549 breast) was 78.3%. For the same compound, the growth (MDA-MB-435 melanoma) was 80.5%, the growth (SW-620 colon) was 93.1% and the growth (MCF7 breast) was 64%. The growth (HCT-116 colon) was 45%, the growth (HCC-2998 colon) was 87.8% and the growth (KM12 colon) was 51.5%. For the same compound, the growth (MDA-MB-468 breast) was 50%.
Compound CC[C@]12C=CCN3CC[C@@]4(c5cc(C#CCNc6ccc(C)c(Nc7nccc(-c8cccnc8)n7)c6)c(OC)cc5N(C)[C@H]4[C@@](O)(C(=O)OC)[C@@H]1OC(C)=O)C32 (some centres not stated) has a growth (SR leukemia) of 21.3%, a growth (RPMI-8226 leukemia) of 38.5% and a growth (OVCAR-8 ovarian) of 48.6%. For the same compound, the growth (OVCAR-5 ovarian) was 81.9%, the growth (OVCAR-4 ovarian) was 41.4% and the growth (SK-OV-3 ovarian) was 110%. It also gave a growth (IGROV1 ovarian) of 60.7%, a growth (OVCAR-3 ovarian) of 48.1% and a growth (HS 578T breast) of 55.7%. The growth (NCI/ADR-RES ovarian) was 54.4%, the growth (T-47D breast) was 45.5% and the growth (BT-549 breast) was -3.24% (active). It also gave a growth (MDA-MB-435 melanoma) of 34%, a growth (SW-620 colon) of 50% and a growth (MCF7 breast) of 21.7%. For the same compound, the growth (HCT-116 colon) was 27.2%, the growth (HCC-2998 colon) was 41.2% and the growth (KM12 colon) was 44.9%. The growth (MDA-MB-468 breast) was 1.75% (active).
